Compound activity: PubChem, National Center for Advancing Translational Sciences (NCATS)
Rows were chosen to be rich in hits. Some 12% of all compounds tested hit in one or more screens of this group.
BAZ2B inh = BAZ2B (human) inhibition | hit rate 4.4% among 360,000 | AlphaScreen BAZ2B-H3K14Ac peptide displacement | Potency, µM (top dose mostly 114 µM), without a hit: at the top dose activity change, negative = inhibition, hits mostly inhibitors | Q9UIF8 | AID 504333; note: % is set by controls: 0 for no effect and ±100 for the full control effect; nearly all actives have a fitted effect of over 60% in size
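In this displacement format the biotinylated H3(5-23) peptide acetylated at Lys14 serves as ligand at 50 nM, with BAZ2B at 50 nM in PBS pH 7.4 containing 0.01% Tween-20. Donor and acceptor beads are 10 ug/mL final.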
Sfp PPTase inh = inhibitors of Bacillus subtilis Sfp phosphopantetheinyl transferase. Q9F4F7. Biochemical Sfp PPTase activity, qHTS. Potency, µM, without a hit: largest response in the series, negative = inhibition, hits mostly inhibitors. hit rate 3.5% among 310,000;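 note: the enzyme is Sfp with the accession as filed and its product quenches rhodamine fluorescence; 0% = enzyme reaction without inhibitor and -100% = no enzyme wells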
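Reaction rates are the 30-min fluorescence difference (ex 525, em 598 nm) in wells containing 15 nM Sfp, 5 uM rhodamine-CoA and 12.5 uM BHQ-2-YbbR at pH 7.6 with 10 mM MgCl2.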
JMJD2A Tudor = JMJD2A Tudor domain (human) inhibition. O75164. AlphaScreen JMJD2A-Tudor / H3K4me3 peptide binding. Potency, µM (titrated, usually from 114 µM), inactives show at the highest dose activity change, negative = inhibition, most hits filed as inhibitors. hit rate 4.4% among 390,000. AID 504339; note: % is set by controls: 0 for no effect and ±100 for the full control effect; nearly all actives have a fitted effect of over 50% in size
G9a block = G9a (human) methyltransferase inhibition; AID 504332; hit rate 8.8% among 350,000; Q96KQ7; Potency, µM (top dose mostly 102 µM), for the others: at the highest dose activity, negative = inhibition, most hits filed as inhibitors; G9a H3K9 monomethylation, AlphaScreen, 2 h; note: % is set by controls: 0 for no effect and ±100 for the full control effect; nearly all actives have a fitted effect of over 75% in size
Target sequence (Q96KQ7 913-1193 limits assumed): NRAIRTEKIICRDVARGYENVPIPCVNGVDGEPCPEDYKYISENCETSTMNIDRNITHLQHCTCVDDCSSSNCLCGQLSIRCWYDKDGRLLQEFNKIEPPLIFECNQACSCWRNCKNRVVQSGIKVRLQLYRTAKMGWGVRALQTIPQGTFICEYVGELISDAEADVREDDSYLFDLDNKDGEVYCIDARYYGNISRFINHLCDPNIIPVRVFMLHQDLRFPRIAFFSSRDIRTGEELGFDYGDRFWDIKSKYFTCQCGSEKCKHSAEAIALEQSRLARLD
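G9a (20 nM) was preincubated 15 min with compound, then reacted 2 h at room temperature with 500 nM biotin-H3K9 peptide and 20 µM SAM. Monomethyl-H3K9 detected by AlphaScreen using anti-H3K9me1 antibody.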
HP1b chromo inh = blocks HP1-beta chromodomain binding to methylated histone tails; hit rate 0.56% among 390,000; P83916; AlphaScreen HP1-beta / biotin-H3K9me3 peptide binding; Potency, µM (doses to about 114 µM), without a hit: at the top dose activity change, negative = inhibition, actives largely listed as inhibitors; note: nearly all actives have a fitted effect of over 70% in size
Target sequence (P83916 whole entry, looked up): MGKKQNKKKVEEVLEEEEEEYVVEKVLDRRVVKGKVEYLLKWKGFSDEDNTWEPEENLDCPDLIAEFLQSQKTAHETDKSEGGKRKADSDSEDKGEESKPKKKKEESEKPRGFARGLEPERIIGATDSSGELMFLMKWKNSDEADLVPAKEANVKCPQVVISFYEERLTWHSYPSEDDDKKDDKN
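Compound inhibition of the preformed complex between 50 nM HP1-beta and 50 nM biotinylated H3K9me3 peptide was read by AlphaScreen. Buffer was PBS pH 7.4 with 0.01% Tween-20. Incubations ran 30 min at room temperature, with 10 ug/mL donor/acceptor beads.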
The depositor's hits bear a star; u = inconclusive; x = no result shown; [ ] = dose if it differs, or a comment. Calls come from the whole dose curve; as a rule, active = well fitted curve in the direction sought with a large enough effect; inconclusive = small, poorly fitted or top-dose-only effect, or another doubt; inactive = no such curve, though single readings can be large; an effect the other way counts as inactive or inconclusive. Potency is the fitted concentration of half-maximal effect.

SMILES | BAZ2B inh | Sfp PPTase inh | JMJD2A Tudor | G9a block | HP1b chromo inh
COc1ccc(OC)c(/C=N/NC(=O)CN2CCSCC2)c1 | 56µM* | -20% | 5.6µM* | u | u
CC(O)CNCCCOc1ccccc1OCc1ccccc1 (stereo not given) | 50µM* | -13% | 3.2µM* | 13µM* | -32%
COc1cccc(/C=C/C(=O)c2cccc([N+](=O)[O-])c2)c1 | u | u | u | x | 2%
OC(c1ccccc1)(c1ccccc1)C1CCN(C(=S)NC2CCCC2)CC1 | -32% | 16% | -22% | 40µM* | -6%[57 µM]
COc1ccc(-c2sc3cc(OC)c(OC)cc3c2C#CCO)cc1 | x | x | 20µM* | x | 24%
COc1ccc(/C=c2\sc3nc(-c4ccccc4)c(-c4ccccc4)n3c2=O)cc1OC | u | 18µM* | -34%[11.4 µM] | 35µM* | 13%
CN(C)S(=O)(=O)N(CC(=O)NCCSCc1ccc(Cl)cc1)c1ccccc1 | -9% | 6% | -7% | x | 40%
CCOc1ccccc1/C=N/Nc1nc(C)cc(=O)[nH]1 | -18% | -10% | -21% | -27% | 44%
CCc1nc(SCC(=O)Nc2ccc(N(C)C)cc2)c2ccccc2n1 | -30% | u | -33% | 10µM* | 1%
Cc1c(Cl)cccc1NC(=S)NN | -12% | 11% | -22% | 3%[59 µM] | 31%
Cc1ccc(NC(=O)CSc2n[nH]c(-c3ccco3)n2)cc1 | -1% | -3% | 1% | 2% | 32%
O=C1Nc2ccccc2S/C1=C/NCc1ccccc1Cl | u | 56µM* | 50µM* | 32µM* | -24%
O=C1C(=O)N(c2cccc(Cl)c2)C(c2ccccc2[N+](=O)[O-])/C1=C(\O)c1ccccc1 (stereo not given) | 79µM* | 22µM* | u | 28µM* | -8%
Cc1ccc(C(O)C(=O)c2ccco2)cc1 (stereo not given) | -1% | x | -3% | -2%[2.33 µM] | 101%
Cc1ccc(C)c(-n2c(-c3csc(C)c3)n[nH]c2=S)c1 | -29% | 17% | 22µM* | 0.28µM* | -1%
CCC(=O)N=c1sc2cc(F)cc(F)c2n1C | x | x | -8% | x | 30%
COc1ccc(-c2nc(NC(=O)C3CC(=O)N(c4ccc5c(c4)OCCO5)C3)sc2C)cc1 (stereo not given) | u | -24% | u | u | -4%
Cc1cc(C(=O)NNc2ccc(C)c(C)c2)no1 | -3% | -10% | -17% | 2.5µM* | 5%
CCOC(=O)c1c(C)oc2cc(Cl)c(O)c(CN(C)C)c12 | -17% | -5% | u | 11%[59 µM] | -20%
OCc1ccccc1N=c1ssnc1Cl | u | 8.9µM* | x | -7%[2.33 µM] | x
S=C1NC(c2ccccc2)N2C(=S)NC(c3ccccc3)N12 (stereo not given) | 79µM* | 56µM* | 13µM* | u | 32µM*
CCN1/C(=C2/SC(=S)N(C)C2=O)C=Cc2cc(C)ccc21 | x | x | -23% | x | 8%
N=c1n(CC(=O)c2ccc(Br)s2)c2ccccc2n1Cc1ccccc1 | -37% | 14µM* | -16% | u | 32%
O=C(Nc1ccc([N+](=O)[O-])cc1)c1ccccc1 | -2% | 11% | -9% | 19%[59 µM] | 17%
CCn1c(SCC(=O)Nc2oc(-c3ccccc3)c(-c3ccccc3)c2C#N)nnc1-c1ccncc1 | u | -7% | u | 7.9µM* | -18%
CCOC(=O)c1ccc(S(=O)(=O)NNC(=O)c2cccc(N(C)C)c2)cc1 | x | 13% | -19% | 11µM* | 10%
Cc1nnc2c(-c3ccccc3)nc3ccccc3n12 | -6% | 12% | 12% | -2%[12.7 µM] | 18%
COc1cc(C2C(C#N)=C(N)Oc3cc(N(C)C)ccc32)cc2c1OCO2 (stereo not given) | 45µM* | -27% | 50µM* | u | u
Oc1csc(Cc2nc(-c3ccc(-c4ccccc4)cc3)cs2)n1 | -2% | -3% | -3% | 78%[12.7 µM] | 1%
